Assay results as given in PubChem BioAssay (NCI).
The panel holds about 83,000 compounds, 20% with a hit somewhere; the sample as a whole holds those more often.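 A percent growth of 40 corresponds to 60% growth inhibition; 0 means no net growth; -100 means all cells died. Active threshold: below 10.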 Active and inactive are the calls of the source.

How the values were obtained:
Assay in all cases: NCI-60 one-dose screen, 48 h (100 = growth as untreated, 0 = no growth, -100 = all killed)
Details in all cases: 10 µM
[1] = tested on: SR leukemia
[2] = tested on: OVCAR-8 ovarian
[3] = tested on: OVCAR-5 ovarian
[4] = tested on: OVCAR-4 ovarian
[5] = tested on: SK-OV-3 ovarian
[6] = tested on: IGROV1 ovarian
[7] = tested on: OVCAR-3 ovarian
[8] = tested on: HS 578T breast
[9] = tested on: NCI/ADR-RES ovarian

Measured: growth

N#CC1=CC2CN(Cc3ccccc3)C1C1C(=O)N(c3ccccc3)C(=O)C21 (centres undefined)
inactive: [1] 93.4% | [2] 98.2% | [3] 101% | [4] 93.2% | [5] 97% | [6] 103% | [7] 111% | [8] 101% | [9] 91.6%

COc1ccccc1-n1c(-c2csc(NC(C)=O)n2)n[nH]c1=S
inactive: [1] 82.8% | [2] 104% | [3] 119% | [4] 103% | [5] 103% | [6] 97.8% | [7] 117% | [8] 105% | [9] 96.2%

COc1cc2c3c(n([C@H]4CCOC4)c(=O)c2cc1OC)-c1cc2c(cc1C3=O)OCO2
inactive: [1] 13.6% | [2] 35.2% | [3] 71.6% | [4] 70.9% | [5] 24.6% | [6] 62% | [7] 46.9% | [8] 107% | [9] 27.5%

Cc1ccc(C2=NN(c3ccc(S(C)(=O)=O)cc3)C(=O)CC2)cc1
active: [1] 4.47% | [7] -14.7% | [8] -1.17% | [9] 6.72%
inactive: [2] 31.8% | [3] 53.1% | [4] 60.8% | [5] 19.9% | [6] 59.2%

Cc1ccc(C(=O)/C=C/c2ccccc2)s1
inactive: [1] 88.3% | [2] 111% | [3] 110% | [4] 133% | [5] 130% | [6] 79.4% | [7] 89.6% | [8] 106% | [9] 113%

COc1ccc([C@H]2[C@H](C(=O)Nc3cccnc3)c3ccccc3C(=O)N2c2ccccc2)cc1
inactive: [1] 46.3% | [2] 96.1% | [3] 114% | [4] 98.2% | [5] 96.4% | [6] 81.4% | [7] 100% | [8] 71% | [9] 97%

Cc1cc(NC(=O)c2ccc(C)c(Nc3nccc(-c4cccnc4)n3)c2)cc(-n2cnc(C)c2)c1
active: [1] -22.3% | [4] -28.7% | [7] -7.87% | [8] 5.73%
inactive: [2] 61.3% | [3] 46% | [5] 27.6% | [6] 32.3% | [9] 59.1%

COc1ccccc1-n1c(-c2sc(NC(C)=O)nc2C)n[nH]c1=S
inactive: [1] 79.5% | [2] 108% | [3] 109% | [4] 106% | [5] 109% | [6] 106% | [7] 135% | [8] 121% | [9] 106%

COc1ccc(-c2nn(-c3cccc(Cl)c3)cc2-c2c(C#N)c(=O)n3[nH]c(-c4ccccc4)nc3c2C#N)cc1
inactive: [1] 71.2% | [2] 110% | [3] 106% | [4] 97.3% | [5] 102% | [6] 108% | [7] 109% | [8] 101% | [9] 93%

c1cnc2[nH]cc(-c3nc(-c4ccsc4)cs3)c2c1
inactive: [1] 87.7% | [2] 96.9% | [3] 111% | [4] 93% | [5] 92.8% | [6] 70.8% | [7] 84.2% | [8] 87.5% | [9] 101%

Cc1c2cnccc2c(C)c2c1oc1ccccc12
inactive: [1] 21.2% | [2] 71.1% | [3] 82.4% | [4] 98.9% | [5] 71.2% | [6] 78.8% | [7] 98.1% | [8] 53.7% | [9] 73.7%

COc1ccc(-c2nn(-c3cccc(Cl)c3)cc2-c2cc(-c3cccs3)[nH]c(=S)n2)cc1
inactive: [1] 32.6% | [2] 48.3% | [3] 83.1% | [4] 60.4% | [5] 83% | [6] 50.7% | [7] 57.8% | [8] 62.7% | [9] 47.4%

CCCCN(CCCC)C(=O)[C@H](CC)[C@@H]1CC[C@@H](C)[C@@H]([C@H](C)[C@@H](O)[C@@H](C)C(=O)[C@H](CC)C2O[C@]3(C=C[C@@H](O)[C@]4(CC[C@@](C)([C@H]5CC[C@](O)(CC)[C@H](C)O5)O4)O3)[C@H](C)C[C@@H]2C)O1 (some centres undefined)
inactive: [1] 27% | [2] 12.5% | [3] 24% | [6] 20.1% | [8] 14.5% | [9] 25.4%
active: [4] 9.88% | [5] -8.58% | [7] 4.13%

N#Cc1c(-c2ccc(Cl)cc2)cc(-c2cc(O)ccc2O)nc1N
active: [2] 1.52% | [6] 7.29% | [7] -17.2%
inactive: [1] 21.7% | [3] 86.6% | [4] 22.9% | [5] 45.2% | [8] 27.6% | [9] 65.3%

O=C(CCCCNC(=O)c1nc(-c2ccccc2)n(-c2ccccc2)n1)NO
inactive: [1] 76% | [2] 51% | [3] 85% | [4] 90.6% | [5] 13.2% | [6] 89.2% | [7] 70.1% | [8] 60.8% | [9] 87.6%

COc1cc2c3c(n([C@@H]4CCOC4)c(=O)c2cc1OC)-c1cc2c(cc1C3=O)OCO2
inactive: [1] 15.1% | [2] 36.7% | [3] 77% | [4] 72.2% | [5] 24.7% | [6] 67.8% | [7] 52.3% | [8] 109% | [9] 30.1%

CCn1c(CSc2nc3ccccc3c(=O)n2CCc2ccccc2)n[nH]c1=S
inactive: [1] 73.1% | [2] 89.7% | [3] 91.9% | [4] 85.6% | [5] 97.9% | [6] 93.4% | [7] 102% | [8] 91% | [9] 73.7%

Cc1[nH]c2ccccc2c1/C=N/Nc1ncnc2sc3c(c12)CCN(CC(=O)OC(C)(C)C)C3
inactive: [1] 23.4% | [2] 69% | [3] 130% | [4] 104% | [5] 108% | [6] 79.8% | [7] 83.1% | [8] 77.7% | [9] 66.1%

O=C(CCCNC(=O)c1nc(-c2ccccc2)n(-c2ccccc2)n1)NO
inactive: [1] 106% | [2] 96.9% | [3] 118% | [4] 118% | [5] 97% | [6] 101% | [7] 108% | [8] 105% | [9] 109%

CC[C@H]1OC(=O)[C@H](C)[C@@H](O[C@H]2C[C@@](C)(OC)[C@@H](O)[C@H](C)O2)[C@H](C)[C@@H](O[C@@H]2O[C@H](C)C[C@H](N(C)C)[C@H]2O)[C@](C)(OC)C/C(C)=C2/O[C@@]1(C)C=C2C
inactive: [1] 14.8% | [2] 78.5% | [3] 24.9% | [4] 73.5% | [5] 102% | [6] 58.1% | [7] 75.3% | [8] 62.5% | [9] 65.4%

CCOC(=O)c1sc2ncnc(Nc3ccc4c(cnn4C(=O)Nc4ccccc4)c3)c2c1C
active: [4] -1.84%
inactive: [1] 27.9% | [2] 51.7% | [3] 98.9% | [5] 73.2% | [6] 87.1% | [7] 67.8% | [8] 41.6% | [9] 49.2%

O=C1CCn2c1c(O)c1ccccc1c2=O
inactive: [1] 95.1% | [2] 103% | [3] 114% | [4] 104% | [5] 103% | [6] 116% | [7] 118% | [8] 93.6% | [9] 103%

Cn1c2ccccc2c2c3[nH][nH]c(=O)c3c3c4ccccc4[nH]c3c21
active: [1] -12.1% | [7] 2.46%
inactive: [2] 33.1% | [3] 62.6% | [4] 51.3% | [5] 13.2% | [6] 11% | [8] 41% | [9] 68.5%

COc1cc2c3c(n(C4CCNCC4)c(=O)c2cc1OC)-c1cc2c(cc1C3=O)OCO2
active: [1] -24.4% | [2] -43.1% | [3] -66.8% | [4] -23.4% | [5] -42.2% | [6] -57.1% | [7] -88.9% | [8] -48.5% | [9] -39.8%

O=S(=O)(NCCCNc1nccc(-c2cn(-c3ccccc3)nc2-c2ccc(Cl)c(O)c2)n1)c1ccccc1
inactive: [1] 42% | [2] 59.5% | [3] 118% | [4] 71.1% | [5] 83.8% | [6] 73.5% | [7] 66.8% | [8] 67.3% | [9] 33.3%

CCc1ccc(C2=NN(c3ccc(S(C)(=O)=O)cc3)C(=O)CC2)cc1
inactive: [2] 39.1% | [3] 48.7% | [4] 76.2% | [5] 28.7% | [6] 37.4%
active: [1] 4.42% | [7] -13.6% | [8] -0.675% | [9] 6.7%
